According to the supplement of paper PMC3334620:
Whole data set: some 33,000 sequences, median “E-score (-0.5 to 0.5)” near -0.012, cut for the highest 2% near 0.27. This excerpt belongs to a sample that is enriched for the highest values.

Each sequence was assayed against T1, Vhr1 (UniProt P40522) (assay: PBM E-score (8-mer binding enrichment) (E-score (-0.5 to 0.5)); higher = stronger / more preferred TF binding). Conditions: protein concentration: 200 nM; construct: GST-full length.
T1 sequence: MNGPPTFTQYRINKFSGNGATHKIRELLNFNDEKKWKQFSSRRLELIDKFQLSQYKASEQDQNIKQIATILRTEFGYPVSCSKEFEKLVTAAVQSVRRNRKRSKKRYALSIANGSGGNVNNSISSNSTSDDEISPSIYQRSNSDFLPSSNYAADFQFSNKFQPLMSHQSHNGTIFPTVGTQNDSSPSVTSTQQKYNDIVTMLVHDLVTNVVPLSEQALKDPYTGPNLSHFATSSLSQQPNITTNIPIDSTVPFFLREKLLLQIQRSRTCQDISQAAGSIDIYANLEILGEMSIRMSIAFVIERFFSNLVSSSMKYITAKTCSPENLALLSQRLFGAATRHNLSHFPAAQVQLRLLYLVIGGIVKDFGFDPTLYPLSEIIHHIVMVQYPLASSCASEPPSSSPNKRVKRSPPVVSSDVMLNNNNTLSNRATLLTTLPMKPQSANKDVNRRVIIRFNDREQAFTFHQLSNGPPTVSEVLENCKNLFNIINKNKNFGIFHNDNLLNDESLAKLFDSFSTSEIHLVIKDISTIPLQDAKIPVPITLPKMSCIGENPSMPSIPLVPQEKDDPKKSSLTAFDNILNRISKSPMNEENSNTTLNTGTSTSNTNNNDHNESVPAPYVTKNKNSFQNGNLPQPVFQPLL
Description: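 Universal 'all 10-mer' protein binding microarrays (Agilent AMADID 015681) probed with GST-tagged S. cerevisiae TFs (full-length or DBD) made by in vitro transcription/translation (PURExpress), about 100-200 nM. Bound TF was detected with fluorescent anti-GST. Each ungapped 8-mer (which stands for itself and its reverse complement) is scored by the PBM enrichment score (E-score), a modified Wilcoxon-Mann-Whitney statistic from -0.5 to +0.5, computed with the Universal PBM Analysis Suite. Scale: above 0.35 generally sequence-specific binding.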

| Sequence | PBM E-score |
| --- | --- |
| AAATCATA | 0.227 |
| CATACTCC | 0.125 |
| TTAGTCAA | 0.168 |
| ATGAGTCC | 0.389 |
| ATCTCATC | 0.0646 |
| ATAGTCAG | 0.333 |
| GTGGGTCA | 0.365 |
| TATGCTCA | 0.0368 |
| CCGGAGTA | 0.0674 |
| CAGGAATC | 0.313 |
| CACTCACC | 0.206 |
| CACTAACA | 0.177 |
| CCTAGTCG | 0.0391 |
| CCATTCAA | 0.0103 |
| CAGCTAGA | 0.0392 |
| AATCATAT | 0.296 |
| CGGAGGAC | 0.00537 |
| AGCTAAAG | -0.21 |
| ACGATTGC | 0.0187 |
| AGATCCCT | -0.142 |
| ACATGAGA | 0.273 |
| ACCCATGG | 0.211 |

| Sequence | PBM E-score |
| --- | --- |
| CGTTTCAG | -0.0522 |
| CCTTAGAC | -0.16 |
| ATAAGAAG | -0.11 |
| ATCATGCA | 0.192 |
| ACTCATTG | 0.196 |
| GATGATGA | 0.144 |
| ACCACCCA | 0.192 |
| AAGTCAGA | 0.0614 |
| CACTCACG | 0.238 |
| CCGTGTTA | 0.152 |
| CCAAGCAC | 0.112 |
| GCAGCAAC | 0.126 |
| ATTCACGG | 0.0271 |
| CAGACTCG | 0.0994 |
| CGCGACTC | 0.449 |
| AATCATTG | 0.283 |
| ACTCCCTC | 0.0377 |
| ACCGGACT | -0.0358 |
| AGGTCACC | -0.16 |
| CCCGCGGA | -0.0501 |
| CACCCGTC | 0.0428 |
| CGACTCAC | 0.448 |

| Sequence | PBM E-score |
| --- | --- |
| AAGTCCGA | -0.205 |
| TAGTTGAA | 0.134 |
| AGGCAAAG | -0.192 |
| TCTTAACA | -0.0919 |
| CGGCTCGC | 0.0809 |
| AATGCTGA | 0.027 |
| AAAGATGC | -0.193 |
| GGTACTCA | 0.281 |
| CACTCATC | 0.137 |
| AACGAGCA | -0.0591 |
| ACACACGC | 0.183 |
| CATCATGA | 0.276 |
| ACTGAGTA | 0.263 |
| ATCCTACC | 0.0595 |
| TCGACCCA | 0.166 |
| CATCATAG | 0.266 |
| CATGAGCC | 0.159 |
| GAGCCAAC | -0.0688 |
| AGAATCAA | 0.0929 |
| AAGTCACG | 0.336 |
| AGTAATCG | 0.141 |
| AGTGACTG | 0.288 |

| Sequence | PBM E-score |
| --- | --- |
| CAAGTCAA | -0.0643 |
| AGCTCTAA | -0.127 |
| CCTATTAG | -0.167 |
| CTGGGTGC | 0.123 |
| GAGTCAGC | 0.476 |
| ACTACACA | 0.327 |
| TACGTCAA | -0.139 |
| ACAGCCTA | 0.0389 |
| GTGGAGAA | -0.13 |
| CAGGGTCA | 0.00801 |
| CGTGACAA | -0.0207 |
| AGGAGTGG | 0.0494 |
| GCGAGCAA | -0.12 |
| AAGGCTCC | -0.172 |
| ACTCACCT | 0.244 |
| AAGTCGTA | -0.0973 |
| CCCTGCAC | -0.0585 |
| CCCCGCCC | 0.258 |
| GTGTATCA | 0.275 |
| GACTACCC | 0.254 |
| ACGTTGAC | 0.0527 |
